In one assay the test system is PPARg homodimer (NR concentration 180 nM). In words: PBM binding z-score (relative to random genomic background probes); higher = stronger binding; sequences stand for … in GC…GCGATTGACAGCGTAGAATGAAGG
Summed up: (§1)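 Scanned fluorescence from custom Agilent 4×180K protein-binding microarrays was regression-normalized. Binding z-scores use random background probes as reference. Ligand-free nuclear receptor dimers were incubated on the arrays for 1 h and detected with antibodies against each partner (one per run).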
For the sequence CGAACGAGGTCATTGACAGGACAGTGAATAGTAA, the PBM binding z-score stood at 3.3.
TCTAGTTGGTCACGGAGGGCACACACGACGGGTA came in with a PBM binding z-score of 1.2.
Same read-out and setting: the value for AGAATGAGGTCATTAAGATCAGGGAATTGCGGTC was 3.54; that for CGCACTAGGTCATCCAGGACAGTGAATACATTGA was 1.92.
Same read-out and setting: the value for TAGCCTAGGTCATGCGGCCCAGTATAGTGTCGGC was 0.605.
In turn, GATACAGGGTCAGCTACAGGCCAGAGTATGGAAA showed a PBM binding z-score of 1.47.
Regarding ATCGAAAGGTCGACGCGGTGAGTATACACCGTTT, the PBM binding z-score amounted to 1.39.
On the same count and under the same terms, the value for CCTGCTAGGTCATGGTCAGCGAATCTACAGTATG was 2.
GCTGCTAGGTCAACTGATGGTCACCTAAAGCTCG registered a PBM binding z-score of 1.66.
In the case of CCGACTGGGGCAAGGTCACCATAACGCACAGCCA, the PBM binding z-score was found to be 2.64.
For the sequence TCTCGGAGGACACCAAAGGTCAGAGCTCGACATC, the PBM binding z-score came to 3.42.
The same measure, in the same setting: the value for AGTCAAAGTGCATCTAGGTAACGTAAGATATGCT was 0.197; that for CCTACTGGGCCAAAAAGTTCATTGATGCCGATAA was 1.35.
As for ATTTGTAGGTTACATCCGGGTCATTCAGGCTATG, the PBM binding z-score stood at 3.38.
On to CGAACTAGGTCACCCAGGACAGTGAATACATTGA, for which the PBM binding z-score is 2.12.
Same read-out and setting: the value for CGTCCGAGGTCATAGGAGGTCAGTGAAGACAGAT was 5.49; that for CCTAGTTGTTCAGGAGGTCACACACCGGATATGA was 3.91.
On the same count and under the same terms, the value for CGAACTACGTCATCCAGGACAGTGAATACATTGA was 0.384; that for AATAAAGGGTCATCGTAGGCCAGAGTACGCACAG was 5.38.
CGTCAAAGTCCAAGGTAACGTAACAGAAAGCAGC gave a PBM binding z-score of 0.652.
As for TAGCCTAGGTCATACAGGGGCCAGTATAGAAAGC, the PBM binding z-score was 1.83.
Still for that read-out and setting: the value for CGAACAAGGTCATTGACAGGACAGTGAATAGTAA was 2.11; that for ATATGTAGGTTAGCTGGGGTCATTCACACTAGGC was 3.1.
In turn, CGTCCAAGGACAATGCTAGGTCAGTGAAAGCATT displayed a PBM binding z-score of 0.328.
In the case of CGAACGAGGTCATGAGTTGATAGCAAATGCCGAT, the PBM binding z-score worked out at 2.84.
On the same count and under the same terms, the value for AGAATGAGGTCAAGATCAGGGAAACAGAATACAT was 3.03; that for CGTCCAAGGTTAAGGTCAGTGAAAGAGACTCGAA was 3.1; that for CATACAGGGTCGGCTAGGCCAGAGTAGGGACGGC was -0.0997.
Same read-out and setting: the value for CCTACTGGGCCAAAGAGGTCATTGATGCCGATAA was 1.81; that for ATATGTAGGTTAGGGTCAGTCAGAAAGTAGGGAA was 2.59; that for AGTCAAAGTTTATCTAGGTAACGTAAGATATGCT was -0.0246.
Still for that read-out and setting: the value for TAGCCTAGGTCATGCGGGACAGTATAGTGTCGGC was 1.45; that for ACTTAAGGGTCAACGAGGTTATAGCACGCGTATA was 4.43.
TAGCCTAGTTCATTCAGGGGCCAGTATAGAAAGC yielded a PBM binding z-score of 0.283.
Still for that read-out and setting: the value for CGAACAAGGTCATCCAGGACAGTGAATACATTGA was 3.58; that for CGTCCGAGGTCAAGGTCAGTGAAAGAGACTCGAA was 4.23.
Same read-out and setting: the value for TAGCCGAGGTCATTCAGGGGCCAGTATAGAAAGC was 4.27; that for CCTACTCGGCCAAAAAGGTCATTGATGCCGATAA was 3.26; that for CCTTACGGGTCCCTCCAGGTTATAGCATCGGAGT was 0.547.
The same measure, in the same setting: the value for AACGAAAGGTCGAAGGTGAGTATACCCACCCGAA was 0.991.

The test system of another assay is PXR:RXRa (NR concentration 270 nM, RXRa partner concentration 90 nM). The assay is described as above. In short, it runs like this:
as §1
CGAACGAGGTCATTGACAGGACAGTGAATAGTAA returned a PBM binding z-score of 5.28.
The same measure, in the same setting: the value for TCTAGTTGGTCACGGAGGGCACACACGACGGGTA was 1.11; that for AGAATGAGGTCATTAAGATCAGGGAATTGCGGTC was 5.46; that for CGCACTAGGTCATCCAGGACAGTGAATACATTGA was 1.97.
On the same count and under the same terms, the value for TAGCCTAGGTCATGCGGCCCAGTATAGTGTCGGC was 1.27.
On the same count and under the same terms, the value for GATACAGGGTCAGCTACAGGCCAGAGTATGGAAA was 2.17; that for ATCGAAAGGTCGACGCGGTGAGTATACACCGTTT was 2.07; that for CCTGCTAGGTCATGGTCAGCGAATCTACAGTATG was 1.18.
As to GCTGCTAGGTCAACTGATGGTCACCTAAAGCTCG, the PBM binding z-score was found to be 2.06.
Still for that read-out and setting: the value for CCGACTGGGGCAAGGTCACCATAACGCACAGCCA was 3.25; that for TCTCGGAGGACACCAAAGGTCAGAGCTCGACATC was 4.41.
On the same count and under the same terms, the value for AGTCAAAGTGCATCTAGGTAACGTAAGATATGCT was 0.516; that for CCTACTGGGCCAAAAAGTTCATTGATGCCGATAA was 2.98; that for ATTTGTAGGTTACATCCGGGTCATTCAGGCTATG was 4.12.
In the case of CGAACTAGGTCACCCAGGACAGTGAATACATTGA, the PBM binding z-score was determined as 1.88.
The same measure, in the same setting: the value for CGTCCGAGGTCATAGGAGGTCAGTGAAGACAGAT was 7.21.
CCTAGTTGTTCAGGAGGTCACACACCGGATATGA: the PBM binding z-score came to 4.18.
With CGAACTACGTCATCCAGGACAGTGAATACATTGA, the PBM binding z-score is -0.0551.
Same read-out and setting: the value for AATAAAGGGTCATCGTAGGCCAGAGTACGCACAG was 5.11; that for CGTCAAAGTCCAAGGTAACGTAACAGAAAGCAGC was -0.079.
TAGCCTAGGTCATACAGGGGCCAGTATAGAAAGC had a PBM binding z-score of 2.1.
Still for that read-out and setting: the value for CGAACAAGGTCATTGACAGGACAGTGAATAGTAA was 4.12; that for ATATGTAGGTTAGCTGGGGTCATTCACACTAGGC was 6.36.
Same read-out and setting: the value for CGTCCAAGGACAATGCTAGGTCAGTGAAAGCATT was 0.242; that for CGAACGAGGTCATGAGTTGATAGCAAATGCCGAT was 5.17.
Take AGAATGAGGTCAAGATCAGGGAAACAGAATACAT: the PBM binding z-score worked out at 4.67.
On the same count and under the same terms, the value for CGTCCAAGGTTAAGGTCAGTGAAAGAGACTCGAA was 2.73.
On the same count and under the same terms, the value for CATACAGGGTCGGCTAGGCCAGAGTAGGGACGGC was -0.0911; that for CCTACTGGGCCAAAGAGGTCATTGATGCCGATAA was 4.81.
Still for that read-out and setting: the value for ATATGTAGGTTAGGGTCAGTCAGAAAGTAGGGAA was 2.64; that for AGTCAAAGTTTATCTAGGTAACGTAAGATATGCT was 0.694.
The sequence TAGCCTAGGTCATGCGGGACAGTATAGTGTCGGC showed a PBM binding z-score of 1.82.
On the same count and under the same terms, the value for ACTTAAGGGTCAACGAGGTTATAGCACGCGTATA was 6.26.
TAGCCTAGTTCATTCAGGGGCCAGTATAGAAAGC yielded a PBM binding z-score of 1.29.
On the same count and under the same terms, the value for CGAACAAGGTCATCCAGGACAGTGAATACATTGA was 5.44.
The same measure, in the same setting: the value for CGTCCGAGGTCAAGGTCAGTGAAAGAGACTCGAA was 5.51; that for TAGCCGAGGTCATTCAGGGGCCAGTATAGAAAGC was 5.92; that for CCTACTCGGCCAAAAAGGTCATTGATGCCGATAA was 4.83.
CCTTACGGGTCCCTCCAGGTTATAGCATCGGAGT: the PBM binding z-score worked out at 0.139.
Same read-out and setting: the value for AACGAAAGGTCGAAGGTGAGTATACCCACCCGAA was 3.
